# Data: PubChem BioAssay (Tox21)
# Inconclusive results are not listed. Values without a mark were called inactive. Activity calls are given as the source filed them. Calls come from the whole dose curve; as a rule, active = well fitted inhibition curve with a large enough effect in the repeat runs; inconclusive = weak or mixed curves, or effect the other way; inactive = no such curve, though single readings can be large or run the other way.
# Target: Nuclear receptor subfamily 1 group I member 3 (Homo sapiens) (UniProt Q14994)
# Sequence (Q14994 whole entry, looked up): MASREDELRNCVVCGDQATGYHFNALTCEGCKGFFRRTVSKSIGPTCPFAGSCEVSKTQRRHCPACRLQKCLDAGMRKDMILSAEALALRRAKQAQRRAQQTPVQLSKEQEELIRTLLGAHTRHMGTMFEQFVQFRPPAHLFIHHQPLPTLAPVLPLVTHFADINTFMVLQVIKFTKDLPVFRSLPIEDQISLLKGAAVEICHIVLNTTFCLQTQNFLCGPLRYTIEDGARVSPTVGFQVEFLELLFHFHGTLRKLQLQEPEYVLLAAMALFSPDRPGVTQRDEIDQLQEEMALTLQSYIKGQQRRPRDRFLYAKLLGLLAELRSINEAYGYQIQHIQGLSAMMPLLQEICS
# Experiment: qHTS assay to identify small molecule antagonists of the constitutive androstane receptor (CAR) signaling pathway (AID 1224838);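 note: HepG2 cells stably expressing hCAR with CYP2B6 luciferase reporter stimulated by CITCO; nearly all actives have a fitted effect of over 40% in size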
# Conditions: HepG2-CYP2B6-hCAR luciferase, CITCO-stimulated, 24 h; series mostly up to 92.4 µM; activity, negative = inhibition: at the top concentration
# Outline: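 Quantitative HTS in double-stable HepG2-CYP2B6-hCAR cells. After 4 h plating, cells get compound (15 concentrations) and CITCO at 50 nM final, incubate 24 h at 37 C, then ONE-Glo luminescence is read.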
# % is set by controls: 0 for no effect and ±100 for the full control effect; potency is the fitted concentration of half-maximal effect.
SMILES,"activity, negative = inhibition",Potency
COc1ccc2c(c1OC)C(=O)O[C@@H]2[C@H]1c2cc3c(cc2CCN1C)OCO3,54.8%,
CC(Cc1ccc(OCC(=O)O)cc1)NCC(O)c1csc(C(F)(F)F)n1 (stereo not given),-14.9%,
Nc1ccc(Cl)cc1C(=O)c1ccccc1F,95.7% [at 42.5 µM],
O=c1c2ccccc2c(=O)c2c1cc(Cl)c1[nH]c3c([nH]c12)c(Cl)cc1c(=O)c2ccccc2c(=O)c13,-7.43%,
CCc1cccc(C)c1N(C(=O)CCl)[C@@H](C)COC,80.5%,
C=Cc1cccc(CCl)c1,16.3% [at 240 µM],
CNC(C)(C)Cc1ccccc1,2.39% [at 42.5 µM],
CCC(C)Br (stereo not given),26.4%,
OCC(Br)CBr (stereo not given),1.72%,
ClC1=C(Cl)[C@]2(Cl)[C@H]3[C@H]([C@@H]4C=C[C@H]3C4)[C@@]1(Cl)C2(Cl)Cl,,inactive
CCOP(=S)(OCC)SC(CCl)N1C(=O)c2ccccc2C1=O (stereo not given),-4.04%,
Oc1ccc(Cl)c(Cl)c1,44.1%,
COC(=O)C(C)N(C(=O)c1ccco1)c1c(C)cccc1C (stereo not given),13.8%,
COP(=S)(NC(C)C)Oc1ccc(C)cc1[N+](=O)[O-] (stereo not given),86.1%,
Clc1ccc(C(Cl)(Cl)Cl)cc1Cl,38.3%,
Cc1ccc(C)c2ccccc12,13.3%,
COc1cnc(OC)n2nc(NS(=O)(=O)c3c(OCC(F)F)cccc3C(F)(F)F)nc12,-12.1%,
CC(O)C(=O)[O][Hg][c]1ccccc1 (stereo not given),,4.33 µM (active)

SMILES,"activity, negative = inhibition",Potency
CCCCCON=O,6.38%,
CNC(=O)/C=C(\C)OP(=O)(OC)OC,-0.562%,
CC(C)N(C(=O)SC/C(Cl)=C/Cl)C(C)C,33.4%,
CC[N+]1(CC)CCC(OC(=O)C(O)(c2ccccc2)c2ccccc2)C1 (stereo not given),-6.91% [at 42.5 µM],
C[C@@H]1CC2=CC(=O)CC[C@@H]2[C@H]2CC[C@@]3(C)[C@@H](CC[C@]3(C)O)[C@@H]21,26.1% [at 42.5 µM],
CCCCc1ccccc1,-9.84%,
Clc1ccc(C2(Cn3cncn3)OCCO2)c(Cl)c1,51.9%,
CCC1COC(Cn2cncn2)(c2ccc(Cl)cc2Cl)O1 (stereo not given),91%,
COc1c2c(cc3c1OCO3)CCN(C)C2,32.3% [at 42.5 µM],
CNC(=O)Oc1cc(C)cc(C(C)C)c1,8.26%,
CSC(C)(C)/C=N/O,-21.1%,
Nc1cc(Cl)ccc1Cl,7.2%,
C=CCBr,-14%,
CC[C@H](C)[C@H]1O[C@]2(C=C[C@@H]1C)C[C@@H]1C[C@@H](C/C=C(\C)[C@@H](O[C@H]3C[C@H](OC)[C@@H](O[C@H]4C[C@H](OC)[C@@H](NC)[C@H](C)O4)[C@H](C)O3)[C@@H](C)/C=C/C=C3\CO[C@@H]4[C@H](O)C(C)=C[C@@H](C(=O)O1)[C@]34O)O2,,13.7 µM (active)
N#CCCl,34.6%,
c1cc[n+]2c(c1)-c1cccc[n+]1CC2,-25.3% [at 42.5 µM],
CN=C=O,-10.8%,
